In all, about 200,000 compounds went through this assay and about 25 (0.01%) were called active. Entries that show only a call come without a potency. Another 23% or so got no clear call; they are omitted. Many of the other results were omitted from the sample, so actives are more common in it than they were. A number with no mark means an inactive call. Calls come from the whole dose curve; as a rule, active = well fitted inhibition curve with a large enough effect in the signal ratio, with a control signal flat (not every such curve was filed as active); inconclusive = small, poorly fitted or top-dose-only effect, or effect the other way, or a change in a side signal; inactive = flat fitted curve, though single readings scatter; the % refers to the signal ratio.
Assay: qHTS Assay for Modulators of Lamin A Splicing
Details: HeLa LMNA splicing GFP/RFP minigene ratio, 48 h; series mostly up to 46 µM
Description: NCGC Assay Overview: Hutchinson-Gilford Progeria Syndrome (HGPS) is a pediatric premature aging disease caused by a spontaneous mutation in the lamin A/C (LMNA) gene. The mutation activates a cryptic splice site in the LMNA pre-mRNA which results in production of a pre-lamin A protein that cannot be processed properly. The mutant protein accumulates in the nucleus and negatively affects numerous cellular functions. Correction of the splicing defect in HGPS patient cells using a targeted oligonucleotide (exo11) leads to reversal of the cellular disease phenotypes. To identify small molecule modulators of aberrant LMNA splicing, a homogenous assay was constructed in HeLa cells that used a GFP containing minigene to report on correction of aberrant splicing in lamin A and a RFP (DsRed2) to report on cell viability, uniformity and nonspecific effects on the assay signal. This assay was adapted to laser-scanning microplate cytometry (Acumen, TTP Labtech) where miniaturization of the assay to a 1,536-well plate format was possible. References: Bowen, W. P.; Wylie, P. G. Application of Laser-Scanning Fluorescence Microplate Cytometry in High Content Screening. Assay Drug Dev Technol 2006;4:209-221. Scaffidi P, Misteli T. Reversal of the cellular phenotype in the premature aging disease Hutchinson-Gilford progeria syndrome. Nat.
NCGC Assay Protocol Summary: Reagents/Controls: Stable clones expressing DsRed2 and lamin A-EGFP were generated by Cell and Molecular Technologies in S3 HeLa cells. HeLa cells were prepared for the assay when they were 70-90% confluent. The cells were counted and resuspended in Opti-MEM I (no phenol red; Gibco), 2% FBS, 1% penicillin/ streptomycin (Gibco) at concentration of 120 cells/uL concentration. The suspension was passed through a Falcon basket filter with pore size 40um (Beckton Dickson). Control titrations: column […] 1536-well plate contained a sixteen point titration (1:2 dilutions) in duplicate of ancitabine (Sigma: A8598) beginning at 40 uM final concentration. Column 2 contained a sixteen point titration (1:2 dilutions) of cycloheximide beginning at 1.4 mM final concentration. Column 3 contained ancitabine at 40 uM and column 4 contained was the vehicle control (0.5% DMSO final concentration). Assay Steps: 5 uL of HeLa cells were plated in Aurora LoBase black clear bottom (cyclic-olefin polymer) 1536-well plates at a final density of 600 cells/well. Controls and library compounds were added with a 1536-well pin array using the Kalypsys pin-tool. The plates were then incubated for 48 hrs in a cell-culture incubator (37 °C; 5% CO2, 98% humidity). Following incubation the plates were read on the Acumen Explorer using the 488 nm laser. Data was collected on objects between 10 and 100 um in size. Cell objects were defined by a 15 um width x 10 um depth filter. The ratio of the total object intensity in PMT1 (500-530 nm emission; GFP) over PMT3 (575-640 nm emission; RFP) was calculated for analysis. Keywords: NIH Roadmap, MLSCN, MLI, MLSMR, qHTS, NCGC, lamin A, Progeria, RNA splicing.
Potency is the fitted concentration of half-maximal effect.

Structure (SMILES)	ratio change, negative = inhibition	Potency
COC(=O)C(C)NC(=O)COc1ccc2ccccc2c1 (stereo not drawn)	inactive	
COc1c(C=O)c(CCN(C)C(=O)c2ccc(F)cc2)cc2c1OCO2	inactive	
Cc1cnc(C(=O)OCC(=O)N2CCc3ccccc32)cn1	1.94% [at 9.22 µM]	
COc1ccc(N(CC(=O)NC2CCCC2)C(=O)CS(=O)CC(=O)Nc2ccc3c(c2)OCO3)cc1 (stereo not drawn)	inactive	
CC1(C)CC(CNCCC(c2ccc(F)cc2)c2ccco2)CCO1 (stereo not drawn)	inactive	
CCOC(=O)c1cnc2[nH]c3ccccc3n2c1=O	inactive	
COc1ccccc1CN(C)c1nnnn1-c1ccccc1	inactive	
O=C(Nc1nnc(S(=O)(=O)N2CCOCC2)s1)c1cccc(Br)c1	inactive	
COc1cc(OC)cc(C(=O)NCCc2csc3nc(-c4ccccc4F)nn23)c1	inactive	
CCOCCc1nn2c(=O)cc(COC(=O)CNC(=O)c3ccc(C(C)(C)C)cc3)nc2s1	inactive	
COc1ccc(NC(=O)c2sc3nc(-c4cc5cccc(OC)c5oc4=O)[nH]c(=O)c3c2C)cc1	inactive	
Cc1nc(N2CCC(C)CC2)c2c(C)c(C(=O)Nc3cc(F)ccc3C)sc2n1	11.2% [at 9.22 µM]	
Cc1ccc(C)c(N2CCN(S(=O)(=O)c3ccc4c(c3)C(C(C)C)C(=O)N4)CC2)c1 (stereo not drawn)	inactive	
CCc1nnc2c3ccccc3nc(N3CCN(c4ccc(C)cc4C)CC3)n12	inactive	
COc1ccc(CNC(=O)C2=Cc3cccc(OC)c3OC2)cc1OC	inactive	
O=C(CSc1nnc2ccc(-c3ccncc3)nn12)N1CCCCC1	inactive	
O=C(NCCc1ccccc1)c1cnc2sc(N3CCCC3)nn2c1=O	inactive	
CCOC(=O)c1c(-c2cccc(N)c2)cn2ccccc12	inactive	
Cc1onc(-c2ccccc2)c1C(=O)Nc1ccccc1C#N	inactive	
CCCN(CCC)CCCNC(=O)CNC(=O)c1nn(-c2ccc(OC)cc2)c(=O)c2ccccc12	inactive	
COCCN(C(=O)c1ccccc1F)c1c(N)n(Cc2ccccc2)c(=O)[nH]c1=O	inactive	
O=C(CNC(=O)c1cc(=O)[nH]c2ccccc12)Nc1ccc(F)c(F)c1	3.5% [at 9.22 µM]	
CC(C)(C)n1nnnc1C(c1ccc2ncccc2c1)N1CCSCC1 (stereo not drawn)		6.31 µM (active)
C/C(CC(=O)N1CCN(C=O)CC1)=N\NC(=O)c1ccc(Br)cc1	inactive	
Cc1ccccc1Nc1nc(N)nc(CSc2nnc3ccccn23)n1	inactive	
CSc1ccc(/C=N\NC(=O)CC(=O)NC(C)C)cc1	inactive	

Structure (SMILES)	ratio change, negative = inhibition	Potency
CC(=O)NCC(=O)N1CCCC(C(=O)c2ccc3c4c(cccc24)CC3)C1 (stereo not drawn)	inactive	
CCOc1ccc(-n2cnc3c(=O)[nH]c(N)nc32)cc1	inactive	
CC1CCN(C(=S)c2cccc([N+](=O)[O-])c2)CC1	inactive	
Cc1ccc(/C([O-])=C(/C(=S)NCc2ccco2)[n+]2ccccc2)cc1[N+](=O)[O-]	inactive	
Cc1ccc2c(c1)C1CN(C)CCC1N2C(=S)Nc1ccc(OC(F)F)cc1 (stereo not drawn)	inactive	
Cc1c(CCNC(=O)c2ccc(C(F)(F)F)cc2)sc2nc(-c3ccc(F)cc3)nn12	inactive	
Cc1ccc([N+](=O)[O-])c(OCCCNCC(C)O)c1 (stereo not drawn)	inactive	
COc1cc(CN(C(=O)c2ccccc2Br)c2ccccn2)cc(OC)c1OC	inactive	
CCOc1ccc(NC(=O)C(CC(C)C)N2Cc3ccccc3C2=O)cc1 (stereo not drawn)	inactive	
C=CCn1c(CNC(=O)c2ccco2)nnc1SCC(=O)c1ccc(OC)cc1	inactive	
CCN(Cc1ccccc1)S(=O)(=O)c1ccc2c(c1)CCCN2C(C)=O	inactive	
COc1cc(Cl)c(C)cc1Nc1nnc(-n2nc(C)cc2C)c2ccccc12	inactive	
Cc1csc(CN(C)C(=O)CC2C(=O)NCCN2CC(C)(C)C)n1 (stereo not drawn)	inactive	
N#C/C(=C(\O)C(F)(F)F)c1nnc2n1CCCCC2	inactive	
CN(C)S(=O)(=O)N1CCN(c2ccc([N+](=O)[O-])cc2)CC1	10.9% [at 9.22 µM]	
CCc1ccc(NS(=O)(=O)c2ccc3[nH]cc(C(=O)NCCc4cccc(C)c4)c(=O)c3c2)cc1	inactive	
COc1cc(/C=N/Nc2ccc(C)cc2)cc(Br)c1O	inactive	
Cc1cccc(Oc2c([N+](=O)[O-])c(=O)n(C)c3ccccc23)c1	inactive	
CC1(C)CC(=O)c2cnc3nc4ccccc4n3c2C1	inactive	
O=C(Nc1ccc2nc(SCC(=O)N3CCc4ccccc43)sc2c1)c1ccccc1F	inactive	
COc1cc2c(C(=O)N3CCN(C)CC3)c(CSc3ccccc3)n(C)c2cc1Br	inactive	
O=C(Nc1ccc(C(=O)OCc2cc(=O)n3nc(C4CC4)sc3n2)cc1)c1ccc(F)cc1	inactive	
CC1(C)CN(c2ccc(-c3ccnc4ncnn34)cc2)C1=O	inactive	
CC(=O)NC(Cc1ccc(F)c(F)c1)C(=O)NC1CCN(c2nnnn2-c2ccccc2)CC1 (stereo not drawn)	inactive	
COc1ccc(-c2cn3cccnc3n2)cc1	inactive	
CCCCCN(C(=O)NC(=O)Nc1cccc(C)c1C)S(C)(=O)=O	inactive	

Structure (SMILES)	ratio change, negative = inhibition	Potency
Cc1ccccc1NC(=O)NC1(C(=O)N2CCCC2)CCCCC1	inactive	
CCOC(=O)c1c(C)oc2nc(C)nc(N3CCN(c4ccc(OC)cc4)CC3)c12	inactive	
Cc1cccc(NC(=O)c2cc([N+](=O)[O-])ccc2N2CCN(C)CC2)c1	inactive	
C/C(CC(=O)Nc1ccc(C)cc1C)=N\NC(=O)C(C)C	inactive	
Cc1ccc(NC(=O)CNCc2ccccn2)cc1S(=O)(=O)N(C)C	inactive	
CCN(CC)c1nn2c(=O)c(C(=O)NCCc3ccccc3)cnc2s1	inactive	
COc1cccc(NC(=O)CS(=O)(=O)c2cn(CC(=O)N3CCOCC3)c3ccccc23)c1	10.8% [at 9.22 µM]	
Cc1csc(NC(=O)Nc2ccccc2[N+](=O)[O-])n1	inactive	
Cn1sc(=O)c2cc(S(=O)(=O)NC3CC3)ccc21		11.2 µM (active)
Cc1c(Cl)cccc1NC(=S)N(Cc1ccccc1)Cc1cccnc1	inactive	
Cc1ccsc1C1C(C#N)=C(N)OC2=C1C(=O)CC(C)(C)C2 (stereo not drawn)	3.22% [at 9.22 µM]	
COc1cccc(NC(=S)N(Cc2ccc(C)cc2)Cc2ccccn2)c1	inactive	
OC(COc1ccc(CN2CCSCC2)cc1)CN1CCCCC1 (stereo not drawn)	inactive	
CCN1CCN(CCCNC(=O)c2ccc3c(c2)sc2nc(-c4ccc(OC)cc4)cn23)CC1	inactive	
CC(=O)N1CCCc2ccc(NS(=O)(=O)c3ccc(F)cc3F)cc21	inactive	
CN(Cc1ccccn1)Cc1nc(-c2ccc(Cl)cc2)no1	inactive	
COc1ccc(Cc2n[nH]c(=S)n2NC(=O)Nc2ccc(C)cc2)cc1	inactive	
COc1ccc(CNS(=O)(=O)c2cc3c4c(c2)CCN4C(=O)CC3)cc1	inactive	
Cc1ccc(NC(=O)Cn2c(=O)n(CCC(=O)NC3CCN(Cc4ccccc4)CC3)c(=O)c3ccccc32)cc1	inactive	
O=C(Nc1ccc(Br)cn1)c1ccc([N+](=O)[O-])cc1Cl	inactive	
CCOC(=O)c1c(SCC(=O)Nc2cccc(C)c2C)nc(=O)[nH]c1C	inactive	
O=C(Nc1ccc2nc(SCCOc3ccccc3Cl)sc2c1)c1ccco1	inactive	
O=C(Oc1cccc(NC2=NS(=O)(=O)c3ccccc32)c1)c1ccncc1	inactive	
COc1ccc(SCc2cc(=O)c3ccc(C)c(C)c3[nH]2)cc1	inactive	
CC(C)CCN(C(=O)Nc1ccc(Cl)c(Cl)c1)C(C)c1cccs1 (stereo not drawn)	inactive	
Cc1nc(N2CCCCC2)sc1C=O	inactive	

Structure (SMILES)	ratio change, negative = inhibition	Potency
COc1ccc(C(=O)Nc2cccc(S(C)(=O)=O)c2)cc1	inactive	
CCc1cccc(NC(=O)CN(C)S(=O)(=O)c2ccc3[nH]c4c(c3c2)CCCC4)c1	inactive	
CCOc1ccc(Nc2ncnc3scc(-c4ccc(OC)cc4)c23)cc1	inactive	
COc1ccc2ncc3c(-c4ccc(C)c(C)c4)nn(CC(=O)NC4CCCC4)c3c2c1	inactive	
COc1cccc(C(O)Cc2nc3ccccc3n2C)c1OC (stereo not drawn)	inactive	
COc1ccc(CNC(=O)COCc2cc(-c3cccs3)on2)cc1OC	inactive	
Cc1cc(C)cc(OCC(=O)O/N=C(\N)Cc2ccc([N+](=O)[O-])cc2)c1	inactive	
CCOC(=O)c1c(-c2cccc(C)c2)csc1NC(=O)c1c(-c2ccccc2)noc1C		0.631 µM (active)
COc1ccccc1NC(=O)C1=C(C)Nc2nc(SCC(=O)c3ccc(C)cc3)nn2C1c1ccccc1C (stereo not drawn)	inactive	
COC(=O)CSc1ncnc2c1cnn2-c1ccc(C)cc1C	inactive	
O=C(Nc1ccccc1F)C(c1ccccc1)N1Cc2ccccc2C1=O (stereo not drawn)	inactive	
CC1CN(/C=C/C(=O)C(F)(F)F)CC(C)O1 (stereo not drawn)	inactive	
O=C(N/N=C\c1cc(Br)c(Br)o1)C1COc2ccccc2O1 (stereo not drawn)	inactive	
CC(C)(C)NC(=O)Cn1cnc2cc([N+](=O)[O-])ccc2c1=O	inactive	
COc1cccc(CNC(=O)C2CCN(S(=O)(=O)c3ccc4c(ccn4C)c3)CC2)c1	inactive	
CC(=O)c1sc(NC(=O)C2=NN(c3ccccc3)C(=O)CC2)nc1C	inactive	
COc1ccc(NC(=O)CSc2nnc(-c3ccccc3F)n2C2CC2)cc1S(N)(=O)=O	inactive	
Cc1nccn1CCCNC(=O)CC1C(=O)NCCN1Cc1ccc(Cl)c(F)c1 (stereo not drawn)	inactive	
CN(C(=O)CSc1nncc2ccccc12)C1CCCCC1	inactive	
COc1cc(NC(=O)c2cccnc2SC)cc(OC)c1	inactive	
COCC(C)NCc1cc(Br)ccc1OC (stereo not drawn)	inactive	
O=C1CCC/C(=N\NC(=O)NC2CCCCC2)C1	inactive	
OCC1(CCOc2ccccc2)CCN(Cc2cn[nH]c2-c2ccccc2)CC1	inactive	
CC(C)CNc1ncnc2c1nnn2C	inactive	
O=C(NCCCN1CCOCC1)c1ccccc1NS(=O)(=O)c1ccc(F)cc1	inactive	

Source: PubChem BioAssay AID1487 (National Center for Advancing Translational Sciences (NCATS), 2009)
